Consider 40 compounds from PubChem BioAssay (NCI).

The panel holds about 83,000 compounds, 20% with a hit somewhere; the sample as a whole holds those more often.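 Negative percent growth values reflect cell death: -40 means 40% of the cells present at the start died, and -100 means all died.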 Calls of active or inactive are those of the source. How the source made its calls: active means growth percent below 10; inactive means the rest.

The subject of the assay is MDA-MB-468 breast. Briefly: NCI-60 one-dose screen, 48 h (100 = growth as untreated, 0 = no growth, -100 = all killed). The conditions noted are these: 10 µM unless noted.
With `CCC(C)N(CCNc1cc(OC)cc2cccnc12)CCC(C)C` (stereo not given), the growth is -24.8% (active).

As for `CCN(CC)CCN1C(=O)c2c(c3c4ccccc4[nH]c3c3[nH]c4ccccc4c23)C1=O`, the growth is 89.2% (inactive).

On to `Cn1cc(-c2nc(-c3c[nH]c4ccncc34)cs2)c2cc(Br)ccc21`, for which the growth is -71.8% (active).

Take `COc1ccc(/C=N\N2CCOCC2)cc1OC1CCCC1`: the growth is 117% (inactive).

For the compound `CN(C)CCn1c(=O)c2ccccc2n2nc3ccccc3c12`, the growth was 105% (inactive).

For `Cc1ccc2oc3nc(C)c(C(=O)NCc4ccccc4)cc3c(=O)c2c1`, the growth was 96.7% (inactive).

For the compound `COc1ccc(CN2CCCC(C(=O)c3ccc(C(F)(F)F)cc3)C2)c(O)c1` (stereo not given), the growth is 12.9% (inactive).

On to `COc1cc(C(=O)C[n+]2ccccc2)ccc1OC(C)=O`, for which the growth is 101% (inactive).

On to `Nc1c(C(=O)Nc2cccc(Cl)c2)sc2nc3c(cc12)C(O)CCC3` (stereo not given), for which the growth was 39.5% (inactive).

Regarding `CCOC(=O)/C=c1\sc2n(c1=O)C1C(NN=2)N(CC)C(=O)N1CC` (stereo not given), the growth is 48.4% (inactive).

For `N#Cc1c(-c2ccc(Cl)cc2)nc(N=Nc2c(O)[nH]c3ccc(Cl)cc23)nc1N1CCOCC1`, the growth is 90.8% (inactive).

`CCOC(=O)C1C(C(=O)OCC)C2C(=O)C3C(C(=O)OCC)C(C(=O)OCC)C3C(=O)C12` (stereo not given): the growth is 98.5% (inactive).

With `NC(=Nc1ccc(N)cc1)C(N)=Nc1ccc(N)cc1`, the growth is 94.3% (inactive).

With `COc1cc2ncn3c(=O)c4c5c(sc4nc3c2cc1OC)CCCCC5`, the growth was 107% (inactive).

Turning to `COc1cc(C=Nc2oc(-c3ccccc3)c(-c3ccccc3)c2C#N)cc(CN2CCCCC2)c1O`, the growth was 95.6% (inactive).

For `CCN1CCN(c2nc(NNC(=O)c3ccc(OC)cc3)nc(N3CCN(C(c4ccccc4)c4ccccc4)CC3)n2)CC1`, the growth is 10.7% (inactive).

As for `O=C(Nc1cccc(Cl)c1)c1ccc(Cl)cc1Cl`, the growth is 96.9% (inactive).

On to `COc1cccc(-c2nc3sccn3c2-c2ccnc(NCCNS(=O)(=O)c3ccccc3)n2)c1`, for which the growth is 67.4% (inactive).

Consider `Nc1ncc(-c2ccc3ncnc(NCc4ccccc4)c3c2)cn1`, for which the growth is -11.7% (active).

Consider `C#Cc1cccc(Nc2ncnc3cc4c(cc23)OCCOCCOCCO4)c1`, for which the growth was -26.7% (active).

On to `COc1ccc(/C=C(\C#N)C(=O)Nc2cccc(Nc3nc(SC)nc(-c4cccc([N+](=O)[O-])c4)c3C#N)c2)cc1OC`, for which the growth was 106% (inactive).

As for `O=C(NCCCNc1cc(-c2cn(-c3ccccc3)nc2-c2cccc(O)c2)ccn1)Nc1cccc(C(F)(F)F)c1`, the growth is 11.2% (inactive).

With `Clc1ccccc1N=Cc1ccc2c(c1)OCO2`, the growth is 101% (inactive).

Take `Oc1c(Cl)cc(Cl)c(Cl)c1CNCCNCc1c(O)c(Cl)cc(Cl)c1Cl`: the growth is 2.91% (active).

`COc1ccc(CN2c3ccccc3Sc3ccccc32)cc1O`: the growth is 9.33% (active).

Turning to `CC(=O)/C(N=Nc1ccc2oc(=O)ccc2c1)=C(\C)O`, the growth is 9.38% (active).

As for `CCN(CC)CCOc1ccc(C(=C(C)c2ccc(Cl)cc2)c2ccc(OCCN(CC)CC)cc2)cc1`, the growth is -81.6% (active).

`O=C1CC(c2nc3ccccc3s2)CN1C1CCCCC1` (stereo not given): the growth was 104% (inactive).

On to `COc1ccc(-c2nc(-c3nc4ccc(F)cc4[nH]3)cc3c2[nH]c2ccccc23)cc1`, for which the growth is 40% (inactive).

Consider `CCOC(=O)/C(C#N)=C(/CC)OCC`, for which the growth was 113% (inactive).

On to `CCOC(=O)c1c2c(n3ccc(NC(=O)CCN4CCCC4)cc13)C(=O)c1ncccc1C2=O`, for which the growth was -82% (active).

Consider `COc1ccc(C(=O)c2cc(C)c(OC)c(C)c2)c(OC)c1N(C(=O)CCl)C(=O)CCl`, for which the growth is 3.62% (active).

With `O=C(COc1ccc(-c2nc3ccccc3[nH]2)cc1)N=Nc1c(O)[nH]c2ccccc12`, the growth is 34.5% (inactive).

Regarding `Cn1c(N)c(N=Nc2ccc(S(=O)(=O)Nc3nccs3)cc2)c(=O)n(C)c1=O`, the growth was 116% (inactive).

On to `Brc1ccc2c(c1)c(-c1nc(-c3c[nH]c4ncccc34)cs1)cn2CCCN1CCCCC1`, for which the growth is -15% (active).

Regarding `CCCCNC1=C(OCC)C(=O)c2ccccc2C1=O`, the growth is 56.3% (inactive).

As to `Cc1c(Cl)cccc1NC(=S)NC(=O)c1ccccc1`, the growth is 33.9% (inactive).

For the compound `CN(C)CCn1c2ccc(Br)cc2c2nc3ccccc3nc21`, the growth was 13% (inactive).

For `Nc1c(C(=O)Nc2cccc(F)c2)sc2nc3c(cc12)C(=O)CCC3`, the growth is 33.2% (inactive).

Regarding `COC(=O)c1ccc2[nH]c(O)c(C(=Nc3ccc(N(C)C(=O)CN4CCN(C)CC4)cc3)c3ccc(N)cc3)c2c1`, the growth was 62% (inactive).
